ClpP mod: qHTS Assay for Activators of ClpP; AID 651965, 2013; 340,000 tested, 1.9% active; ATP-dependent Clp protease proteolytic subunit (Bacillus subtilis (strain 168)), P80244; Potency, µM (titrated, usually from 57.5 µM), without a hit: at the top dose activity change, negative = active; purified B. subtilis ClpP, FRET peptide cleavage, 20 min; active = well fitted falling curve with a large enough effect; inconclusive = small, poorly fitted or top-dose-only effect; inactive = no such curve, though single readings can be large or run the other way; also: potency is read from the fitted curve at half-maximal effect; the source files actives as falling curves though it sought activators and does not explain the sign; nearly all actives have a fitted effect of over 65% in size
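Purified B. subtilis ClpP, 10 microg/mL final in Tris/HCl pH8 with KCl, BSA, glycerol and Tween-20, cleaved an Abz/nitrotyrosine-quenched decapeptide. Fluorescence (ex 320, em 430) was read at 0 and 20 min at room temperature. Delta was normalized to 5.8 microM ADEP and DMSO/no-enzyme controls.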
Mito fusion act: mitochondrial division inhibition or fusion activation; S. cerevisiae fusion-defective mutant growth rescue, CellTiterGlo 48 h; Potency, µM (top dose mostly 46.1 µM), inactives show at the highest dose growth rescue (activation), hits mostly activators; 320,000 tested, 0.23% active; AID 485298; also: potency is read from the fitted curve at half-maximal effect; % of control where 0% means no effect; nearly all actives have a fitted effect of over 45% in size
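Yeast fusion mutant, YPEG (non-fermentable carbon), compound, 48 h at 37C non-permissive; CellTiterGlo added, 10 min RT, luminescence read. Rescued growth = division inhibition.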
LDHA block: LDHA (human) enzyme inhibition; purified LDHA, NADH/diaphorase-resazurin fluorescence; active compounds read low; activity change, % (values are at about 110 or 230 µM); 480,000 tested, 0.15% active; AID 1347041; in the data active = activity change below about -30%; inconclusive = mostly about -25% to -30%;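 also: plate controls were DMSO wells for no effect and wells without enzyme for full effect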
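Enzyme activity of human lactate dehydrogenase 5 (2 nM; 0.06 mM NADH, 0.2 mM pyruvate, 5 min, RT) is measured via a resazurin/diaphorase fluorescence readout of residual NADH.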
ASM inhibitor: inhibitors of human secretory acid sphingomyelinase; Potency, µM (series often up to 57.5 µM), inactives show at the top dose activity change, negative = inhibition, most hits filed as inhibitors; AID 504937; placental ASM, HMU-PC fluorogenic substrate, 60 min; 340,000 tested, 0.006% active; P17405; also: potency is read from the fitted curve at half-maximal effect
Target sequence (P17405 47-631 limits assumed): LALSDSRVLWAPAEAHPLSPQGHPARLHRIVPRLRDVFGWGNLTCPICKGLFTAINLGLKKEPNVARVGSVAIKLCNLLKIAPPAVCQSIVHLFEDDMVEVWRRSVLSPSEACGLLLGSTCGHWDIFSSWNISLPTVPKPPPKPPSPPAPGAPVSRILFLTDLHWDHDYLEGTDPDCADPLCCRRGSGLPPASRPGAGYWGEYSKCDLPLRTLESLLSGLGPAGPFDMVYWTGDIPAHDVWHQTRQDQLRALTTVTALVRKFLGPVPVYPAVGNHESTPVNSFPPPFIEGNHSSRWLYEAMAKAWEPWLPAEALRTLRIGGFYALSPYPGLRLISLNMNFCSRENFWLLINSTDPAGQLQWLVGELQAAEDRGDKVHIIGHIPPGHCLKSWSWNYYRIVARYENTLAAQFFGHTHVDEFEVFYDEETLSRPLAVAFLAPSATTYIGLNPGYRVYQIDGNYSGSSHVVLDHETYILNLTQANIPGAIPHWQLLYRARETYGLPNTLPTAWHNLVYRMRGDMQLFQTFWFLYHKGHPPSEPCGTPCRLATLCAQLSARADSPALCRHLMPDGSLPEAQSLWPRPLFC
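Fluorescence read-out (Ex 386 nm, Em 447 nm) after stopping the reaction at pH 10. Enzyme: ASM from human placenta; substrate HMU-PC0, 9 uM final; 60 min, 37 °C. Compound preincubation 10 min, ambient temperature.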
mIDH1 inhibitor: inhibitors of human mutant IDH1 R132H; O75874; IDH1-R132H enzyme, NADPH consumption, diaphorase/resazurin fluorescence; Potency, µM (doses to about 76.6 µM), inactives show top-dose activity change, negative = inhibition, most hits filed as inhibitors; 390,000 tested, 0.093% active; AID 602179; also: potency is read from the fitted curve at half-maximal effect; % is scaled to controls: 0 for no effect and ±100 for the full control effect; nearly all actives have a fitted effect of over 65% in size
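IDH1-R132H (0.5 ug/mL dispensed) in pH 7.5 Tris buffer was preincubated 30 min with compound, then given a substrate mix of 0.016 mM NADPH and 2 mM alpha-KG for 80 min at room temperature; remaining NADPH was read by diaphorase/resazurin fluorescence.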
RGS4 inh: inhibitors of human regulator of G protein signaling 4. Potency, µM (titrated, usually from 114 µM), without a hit: at the top dose activity change, negative = inhibition, most hits filed as inhibitors. Transcreener GDP fluorescence polarization, RGS4-accelerated GTP hydrolysis. AID 504845. 390,000 tested, 0.039% active. P49798; also: potency is read from the fitted curve at half-maximal effect; % is scaled to controls: 0 for no effect and ±100 for the full control effect; nearly all actives have a fitted effect of over 75% in size
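MLSMR compounds (23 nl, pin-transferred) preincubated 10 min at room temperature with a 500nM (2x) first reagent, then RGS4 at 900nM (2x) plus Transcreener GDP mix added; fluorescence polarization (620/688 nm) read before and after 90 min at 30 °C.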
Active calls of the source: *; i = inactive; u = inconclusive; x = not tested or not shown; ! = not active in a repeat; [ ] = dose if it differs, or a comment. Only a selection was taken, and hits are over-represented in it overall. Unless noted, calls follow the shape of the dose curve; as a rule, active = well fitted curve in the direction sought with a large enough effect; inconclusive = small, poorly fitted or top-dose-only effect, or another doubt; inactive = no such curve, though single readings can be large; an effect the other way counts as inactive or inconclusive.

SMILES	ClpP mod	Mito fusion act	LDHA block	ASM inhibitor	mIDH1 inhibitor	RGS4 inh
CC(C)c1ccc(/C=C/C(=O)Nc2ccc(F)cc2F)cc1	x	x	4	x	x	x
Cc1cc(C)nc(Sc2ncnc3sc4c(c23)CCC4)n1	13µM*	-1%	-7	15%	7%	-13%
NCCCC[C@H]1NC(=O)[C@H](CCC(=O)O)NC(=O)c2cc([N+](=O)[O-])cc(I)c2OCC[C@@H](C(N)=O)NC1=O	1%	1%	-40*	-10%	22%	8%
Cc1c(C(=O)OCC(=O)NCCN2C(=O)CSC2=O)oc2c1ccc1ccccc12	32µM*	-7%	-4	-11%	8%	1%
Cc1ccc(CSc2ccc(-c3ccc4c(c3)OCO4)nn2)cc1	28µM*	10%	-2	x	9%	9%
O=C(CN1CCN(c2ccccc2)CC1)c1ccc2cc[nH]c2c1	u	24%	-10	12%	-6%	-5%
CC1(C)Cc2c(cnn2-c2ccccc2)-c2c1c1ccccc1n2CC(O)CBr (stereo not drawn)	14µM*	7%	-1	-12%	u	14%
COc1ccc(C(=O)c2sc(Nc3cccc(C)c3)nc2N)cc1	x	x	-3	x	x	x
CC12CCC(=O)N1C(C(=O)Nc1cccc(S(=O)(=O)N3CCCCCC3)c1)CS2 (stereo not drawn)	28µM*	7%	-6	3%	4%	-10%
COCCN(CCOC)C(=O)c1c[nH]c2ccc(S(=O)(=O)N(C)c3ccc(F)cc3)cc2c1=O	32µM*	4%	-4	26%	-10%	-12%
Cc1cc(-c2ccccc2)[nH]c(=O)c1S(=O)(=O)c1ccccc1	14µM*	-1%	-4	203%	15%	33%
CCCN(C(=O)C1CCN(S(=O)(=O)c2ccc(OC)c(OC)c2)CC1)C1CCS(=O)(=O)C1 (stereo not drawn)	14µM*	-3%	-6	-3%	-1%	29%
CCN(CC)CCCC(C)Nc1cc(/C=C/c2ccccc2Cl)nc2cc(Cl)ccc12 (stereo not drawn)	4%	x	-5	x	x	x
COc1ccc(C(=O)Nc2nnc(-c3ccccc3Br)s2)cc1OC	x	x	0	x	x	x
CC(C)Cn1c(/C=C/c2ccccc2)nc2ccccc21	7.1µM*	u	0	181%	13%	-26%
COc1cc(NC(=O)C(C)n2nc(-c3ccccc3)c3c(c2=O)CCCC3)cc(OC)c1 (stereo not drawn)	x	x	-32*	x	x	x
Cc1ccc(N=C/C(C(=O)C(F)(F)F)=C(\O)c2ccco2)cc1Cl	16µM*	-2%	1	39%	5%	-26%
Cc1cccc(NC(=O)c2cc(NC(=O)c3ccco3)ccc2N2CCCCC2)c1	18µM*	3%	-3	28%	-3%	-23%
O=C(CSc1ncnc2ccccc12)Nc1ccccc1C(=O)Nc1ccc(F)cc1	x	x	6	x	x	x
COc1ccc2nc(SCCOC(=O)Nc3ccc(Cl)cc3)nc(C)c2c1	28µM*	30%	-4	172%	1%	-11%
O=C(NCc1ccc2c(c1)OCO2)c1ccc(CSCc2ccc(Cl)cc2)o1	-6%	18µM*	4	-3%	0%	-12%
CCn1cc(C(=O)O)c(=O)c2cc(F)c(N3CCN(S(=O)(=O)c4ccc(NC(=O)OC)cc4)CC3)cc21	18µM*	1%	8	-12%	2%	-53%
COc1ccc(-c2nc3cc(NC(=O)c4cccs4)ccc3o2)cc1	x	x	18	x	x	x
COc1cccc(OC)c1C(=O)N1CCN(Cc2cc(=O)oc3cc(C)ccc23)CC1	x	x	-5	x	x	x
CC(C)CC(=O)Nc1ccc(N2CCN(S(C)(=O)=O)CC2)cc1	2%	-4%	-6	-2%	-9%	-45%
SMILES	ClpP mod	Mito fusion act	LDHA block	ASM inhibitor	mIDH1 inhibitor	RGS4 inh
CC1CCN(CCCNC(=O)c2coc3nc4ccccc4nc23)CC1	27%	5%	2	i	0%	-4%
CC(C)(C)CC(=O)N1CCN(CCc2ccccc2)CC1	x	x	8	x	x	x
O=c1c2ccccc2sc2nc(CCl)nn12	16µM*	x	-6	3%	1%	-20%
Cc1cc(=O)n(C(C)Cc2ccccc2)n1C(C)Cc1ccccc1 (stereo not drawn)	32µM*	x	-9	0%	4%	-42%
CCCC(C(=O)NCC1CCCO1)N(Cc1ccco1)C(=O)CNS(=O)(=O)c1ccccc1 (stereo not drawn)	25µM*	3%	-5	5%	7%	4%
CCOC(=O)Cc1nnc(SC(C)C(=O)Nc2ccc(C)c(F)c2)n1C (stereo not drawn)	x	x	-6	x	x	x
CSc1ccc(CCNC(=O)Cn2ncn3c(cc4ccccc43)c2=O)cc1	20µM*	x	-4	x	-4%	-4%
CCOC(=O)Cc1c(C)nc2cc(-c3ccc(C)cc3)[nH]n2c1=O	16µM*	-4%	-1	-2%	-2%	18%
COc1ccccc1-c1nnc(Nc2nc3c(OC)cccc3s2)o1	35µM*	-1%	-7	i	-1%	5%[11.4 µM]
CC(C)CN(CC(C)C)C(=S)NCc1ccco1	x	x	-8	x	x	x
CCOc1ccc(NC(=O)CCc2c[nH]c3ccccc23)cc1	x	x	0	x	x	x
Cc1cc(NC(=O)NCc2ccccc2)c(=O)n(Cc2ccc(F)cc2)c1	x	4%	4	-3%	18%	-11%
O=C(NCCCN1CCCC1)Nc1cccc2ccccc12	u	1%	9	0%	6%	-29%
CNC(=O)c1cc2cc(OC)ccc2n1CCN(C)C	u	-9%	7	2%	3%	1%
CC1CCN(C(=O)C(=O)N2CCN(c3nc(-c4ccco4)c4c(c3C#N)CCCC4)CC2)CC1	x	x	0	x	x	x
Cc1ccc(S(=O)(=O)N2CCCN(C(=O)c3cncn3-c3ccccc3)CC2)cc1	x	x	-37*	x	x	x
N#Cc1cc(-c2ccccc2)sc1N	x	x	9	x	x	x
CCOC(=O)c1cn(CC(=O)Nc2cccc(Cl)c2C)nn1	35µM*!	0%	2	1%	0%	-6%
N#Cc1c(N2CCCCC2)nc(N2CCCCC2)c2c1CCN(Cc1ccccc1)C2	11µM*	9%	0	38%	11%	3%
CC(Sc1ncc(C(F)(F)F)cc1Cl)C(=O)NC(C)c1ccc(F)cc1 (stereo not drawn)	x	x	1	x	x	x
CCCC1=C/C(=C/c2ccc(-c3ccccc3OC)o2)C(=O)O1	u	7%	7	197%	0%	u

High-throughput results as filed in PubChem BioAssay.
